In the library only some 4.7% were active in any assay of this set; here they are far more common.
ATG4B inhibitor = ATG4B (human) cysteine protease inhibition. Q9Y4P1. ATG4B cleavage of LC3-PLA2, NBD-HPC fluorescence, 1 h. inhibition, % at 8.33 µM. 340,000 tested, 0.51% active; in the data active = inhibition above about 40%
Target sequence (Q9Y4P1 whole entry, looked up): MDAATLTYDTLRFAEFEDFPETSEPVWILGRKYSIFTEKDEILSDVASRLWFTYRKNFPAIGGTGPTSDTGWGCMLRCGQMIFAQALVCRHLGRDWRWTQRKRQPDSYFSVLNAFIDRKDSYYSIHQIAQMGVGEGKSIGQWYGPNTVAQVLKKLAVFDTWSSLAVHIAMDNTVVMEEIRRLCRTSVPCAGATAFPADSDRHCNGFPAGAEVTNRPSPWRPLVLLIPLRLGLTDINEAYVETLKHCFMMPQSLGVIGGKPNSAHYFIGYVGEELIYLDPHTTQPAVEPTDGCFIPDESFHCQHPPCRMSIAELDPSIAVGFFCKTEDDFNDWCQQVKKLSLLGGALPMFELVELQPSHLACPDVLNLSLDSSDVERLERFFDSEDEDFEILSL
tim23-1 inh = inhibits growth of tim23-1 mutant yeast | 330,000 tested, 1.3% active | inhibition, % at 20 µM | AID 463212 | S. cerevisiae tim23-1 growth, BacTiter-Glo luminescence, 24 h;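 active = growth inhibition of the mutant yeast at or above 50%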;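 also: temperature-sensitive mutant grown at 25 °C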
tim10-1 inh = inhibits growth of tim10-1 mutant yeast. inhibition, % at 20 µM. 330,000 tested, 2.2% active. S. cerevisiae tim10-1 ts strain growth, BacTiter-Glo, 24 h;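 active = inhibition of at least 40%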;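 also: mutant grown at 25 °C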
TIM10 inh = growth inhibitors of TIM10 yeast strain. S. cerevisiae TIM10 strain growth, BacTiter-Glo luminescence, 24 h. inhibition, % at 10 µM. 330,000 tested, 1.4% active;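 active = inhibition of 40% or more at the single tested concentration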;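 also: wild-type TIM10 isogenic control strain grown at permissive 25 °C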
PfHsp90 set2 = inhibits growth of yeast expressing Plasmodium falciparum Hsp90; S. cerevisiae expressing PfHsp90, BacTiter-Glo ATP, 48 h; yeast lacking PDR1 and PDR3 efflux regulators; inhibition, % at 9.4 µM; 310,000 tested, 0.32% active;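 active = every replicate shows inhibition above about 80%, whatever the replicate mean, limit read from the data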
SKKanGAS inh = SKKanGAS growth inhibition; S. pyogenes SKKanGAS, kanamycin growth, BacTiter-Glo, 6 h; inhibition, % at 7.5 µM; 300,000 tested, 1.3% active; AID 1662;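 active = mean replicate score, as percent of positive control median, at least 50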;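 also: strain carries kanamycin resistance gene driven by streptokinase promoter and grows in 40 µg/ml kanamycin; loss of luminescence reflects streptokinase promoter inhibition or plain growth inhibition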
tim10-1 conf = tim10-1 yeast growth inhibition, confirmed | S. cerevisiae tim10-1 ts strain growth, BacTiter-Glo, 24 h | AID 463213 | shares compounds with tim10-1 inh | 7,400 tested, 56% active | inhibition, % at 20 µM;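 active = inhibition of yeast growth at or above a set limit in either of two repeat tests at 20 µM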;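 also: tim10-1 mutant grown at permissive 25 °C to find synthetic lethal compounds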
Each line names hits and unclear results; the compound was inactive in the other large screens (follow-up assays come after a bar, where shown).

Cn1nc(-c2ccc(Cl)cc2)c2cc(C(=O)NCCN3CCOCC3)sc21	tim10-1 inh 46 | tim10-1 conf inactive
COc1ccc(CC(=O)OCC(=O)Nc2ncc(Cl)c(C)c2Cl)cc1	tim10-1 inh 43 (no result: PfHsp90 set2, SKKanGAS inh) | tim10-1 conf 30
N#C/C(=N/Nc1ccc(OC(F)(F)F)cc1)C(N)=S	tim10-1 inh 48, SKKanGAS inh 115 | tim10-1 conf 57
O=C(NCCCSc1ccccc1)c1cc(Cl)ccc1O	tim10-1 inh 47 | tim10-1 conf inactive
Cc1ccc(C)c(N2CCN(C(=O)c3ccc(CS(=O)Cc4ccc(Cl)cc4)o3)CC2)c1 (stereo not given)	tim10-1 inh 46.2 | tim10-1 conf inactive
O=S(=O)(N1CCCCC1)N1CCN(CC(O)COc2ccc3cc(Br)ccc3c2)CC1 (stereo not given)	tim10-1 inh 44.6 (no result: PfHsp90 set2) | tim10-1 conf inactive
O=C(Nc1nc(-c2cc(F)ccc2F)cs1)C1=COCCO1	tim10-1 inh 46 (no result: PfHsp90 set2) | tim10-1 conf inactive
Cc1ccc(CN2CCN(Cc3ccon3)CC2CCO)cc1 (stereo not given)	none
COc1ccc(NC(=O)CCS(=O)(=O)c2ccc(Br)s2)cc1	none
CCOCC(=O)NC1CCc2cc(OC(=O)COCC)c(OC)c(OC)c2-c2ccc(SC)c(=O)cc21 (stereo not given)	none (no result: tim23-1 inh, tim10-1 inh, TIM10 inh, SKKanGAS inh)
COc1ccc(OC)c(/C(O)=C/C(=O)C(=O)Nc2cc(C)cc(C)c2)c1	none
CC1=C(C(=O)Nc2cccc(C(=O)NC3CCCC(C)C3C)c2)SCCO1 (stereo not given)	tim10-1 inh 49 | tim10-1 conf inactive
COc1ccc(CCn2c(-c3ccccc3)nc3c(c(=O)c4ccccc4n3C)c2=O)cc1	none (no result: ATG4B inhibitor, PfHsp90 set2)
Cc1nn(Cc2ccc(Cl)cc2)c(C)c1NC(=O)c1noc2c1CCCCC2	tim10-1 inh 43.3 (no result: PfHsp90 set2) | tim10-1 conf 43.8
O=C(Nc1nc2cc3c(cc2s1)OCCO3)c1cccs1	none
NNC(=O)c1cn2ccccc2n1	none
N#C/C(C(=O)N1CCCCC1)=C1/N=C(NC(=O)c2ccc(F)cc2)c2ccccc21	tim10-1 inh 44 | tim10-1 conf inactive
C=CCNC(=O)/C(C#N)=C/c1ccccc1OCc1ccc(C(=O)OC)cc1	tim10-1 inh 44.5 | tim10-1 conf inactive
O=c1c2[nH]c3ccccc3c2nc2n1CCCS2	none
O=C(NCc1ccc2c(c1)OCO2)NC12CC3CC(CC(C3)C1)C2	tim10-1 inh 40.9 | tim10-1 conf 29.8
Fc1ccc(NC(=S)Nc2cccc3ccccc23)cc1F	tim10-1 inh 42 | tim10-1 conf inactive
CC(C)OP(=O)(OC(C)C)C(Nc1ccccn1)c1ccc(F)cc1 (stereo not given)	tim10-1 inh 46 | tim10-1 conf inactive
c1ccc2c(c1)ccc1nnc(SCc3ccc4c(c3)OCO4)n12	tim10-1 inh 42.0 | tim10-1 conf inactive
N#C/C(=C\c1c[nH]c2ccccc12)c1nnc2n1CCCCC2	none
CC(C)(C)c1ccc(-c2nnc3sc(-c4ccncc4)nn23)cc1	none (no result: SKKanGAS inh)
O=C(NC1CCS(=O)(=O)C1)Oc1ccccc1 (stereo not given)	none
O=C(Nc1ccc(Cn2cccn2)cc1)c1ccc(COc2cccc(Br)c2)cc1	none
Cc1c(C(=O)NC2CC2)oc2ccc(S(=O)(=O)N3CCCCCC3)cc12	tim10-1 inh 48.8 (no result: PfHsp90 set2) | tim10-1 conf 38.0
Cc1ccc(C(=O)O/N=C2\CCSc3ccc(C)cc32)cc1	tim10-1 inh 40 (no result: PfHsp90 set2) | tim10-1 conf 33
Cc1cc(C(=O)N/N=C/c2c(C)nn(-c3ccccc3)c2C)n[nH]1	none
Cc1ccccc1NC(=O)c1cc(N)ccc1N1CCCCC1	tim10-1 inh 41.3 (no result: PfHsp90 set2, SKKanGAS inh) | tim10-1 conf 31.8
COc1ccc(C(=S)N2CCOCC2)cc1OC(=O)c1ccc([N+](=O)[O-])cc1	none
Cc1nnc(C)n1/N=C/c1ccc(O)cc1	none (no result: ATG4B inhibitor)
O/N=C/c1cccc[n+]1CCCCCC[n+]1ccccc1/C=N/O	none
Cc1ccc(-c2cc(=O)[nH][nH]2)c(C)c1	tim10-1 inh 43.7 | tim10-1 conf inactive
COC(=O)c1sc(NC(=O)c2ccc(Cn3cc(Cl)cn3)o2)c(C#N)c1C	tim10-1 inh 44 | tim10-1 conf 30
COc1ccc(-n2nc(C(=O)NCC(=O)N(C)Cc3ccccc3)c3ccccc3c2=O)c(OC)c1	none

Bioassay records: PubChem, several laboratories
